Among the data in PubChem BioAssay (EPA / NIEHS) are outcome and AC50 values, retold here.

Results filed as inconclusive are left out. Activity calls are given as the source filed them. The calls were made as follows: active = hit-call score of the fitted dose curve at least 0.9, where 1 is the maximum; inconclusive = response in the unintended direction; inactive = score below 0.9.

Sequence of rat Monoamine Oxidase, MAO-B, Peripheral (MAOBP), Maob (gene 25750) (P19643 whole entry, looked up): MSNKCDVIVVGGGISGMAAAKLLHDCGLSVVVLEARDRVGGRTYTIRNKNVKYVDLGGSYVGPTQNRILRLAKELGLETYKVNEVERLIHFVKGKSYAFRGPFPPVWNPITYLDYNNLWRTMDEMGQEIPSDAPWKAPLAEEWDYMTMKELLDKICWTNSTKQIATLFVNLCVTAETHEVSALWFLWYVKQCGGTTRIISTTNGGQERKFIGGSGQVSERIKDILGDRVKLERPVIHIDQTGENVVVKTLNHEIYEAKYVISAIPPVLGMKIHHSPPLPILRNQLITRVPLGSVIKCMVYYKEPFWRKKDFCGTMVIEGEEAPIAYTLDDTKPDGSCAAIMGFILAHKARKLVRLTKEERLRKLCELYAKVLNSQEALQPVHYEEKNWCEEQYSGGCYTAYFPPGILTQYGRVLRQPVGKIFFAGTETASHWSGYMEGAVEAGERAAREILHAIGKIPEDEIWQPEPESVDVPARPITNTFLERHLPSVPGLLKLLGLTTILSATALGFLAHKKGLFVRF

The assay has as its target rat Monoamine Oxidase, MAO-B, Peripheral (MAOBP), Maob (gene 25750) (UniProt P19643). Description: NVS_ENZ_rMAOBP: NovaScreen (NVS) Enzymatic Assay for rat Monoamine Oxidase, MAO-B, Peripheral (MAOBP) (AID 2283242). How it is done:
NVS_ENZ_rMAOBP is a biochemical, single-readout assay that uses extracted gene-proteins from Rat brain in a tissue-based cell-free assay. Measurements were taken 1.17 hours after chemical dosing in a 96-well plate.NVS_ENZ_rMAOBP is one of one assay component(s) measured or calculated from the NVS_ENZ_rMAOBP assay. It is designed to make measurements of enzyme activity, a form of enzyme reporter, as detected with scintillation counting signals by Lysate-based radiodetection technology.Data from the assay component NVS_ENZ_rMAOBP was analyzed into 1 assay endpoint. This assay endpoint, NVS_ENZ_rMAOBP, was analyzed in the positive analysis fitting direction relative to DMSO as the negative control and baseline of activity. Using a type of enzyme reporter, loss-of-signal activity can be used to understand changes in the enzymatic activity as they relate to the gene Maob. Furthermore, this assay endpoint can be referred to as a primary readout, because this assay has produced multiple assay endpoints where this one serves a enzymatic activity function. To generalize the intended target to other relatable targets, this assay endpoint is annotated to the oxidoreductase intended target family, where the subfamily is monoamine oxidase.
Binding assays used specific radioligands (tritiated, iodinated) with non-radioactive competitive displacement ligands in agonist or antagonist protocols (as indicated) and various reference compounds and inhibitors to titrate specific binding to receptors and transporters. Most enzyme assays (CYPs, kinases, phosphatases, proteases, HDACs) used recombinant protein and specific substrates (fluorescence mostly, some colorimetric and radioactive) and inhibitors, followed by a biochemical separation of substrate and product. All assays for the biochemical HTS were initially run in duplicate at a single concentration (10 uM for CYP450 assays and 25 uM for all others). Assay-chemical combinations meeting a pre-defined threshold (e.g., 30% inhibition and other criteria defined below) were then run in singleton concentration-response format with maximum concentration of 20 uM for CYPs and 50 uM for all others. Each assay was run with positive and negative controls, and concurrent controls on every plate. The follow-up (secondary) screen tested active chemical-pairs in concentration series, as well as a few additional assays not tested in the primary screen, some selected negative inactives, and several cases re-run in the concentration series for confirmatory purposes.
On to `CCCCCCC(C=O)=Cc1ccccc1`, for which the result was inactive. As usually defined, the AC50 is the concentration at which the activity in the assay is half-maximal. For `N=C(N)c1ccc(OCCCCCOc2ccc(C(=N)N)cc2)cc1`, the AC50 was 0.905 µM (active).

On to `CS(=O)(=O)OCCCCOS(C)(=O)=O`, for which the call was inactive. Still for that read-out and setting: next, `O=C(c1ccc(O)cc1O)c1ccc(O)cc1O`: “inactive”; `NC(=O)c1nc(-c2cccc(-c3cc(F)ccc3OCC(F)(F)C(F)(F)F)c2)n[nH]1`: “inactive”. As to `CCN(CC)CCOc1ccc(C(=C(Cl)c2ccccc2)c2ccccc2)cc1`, the concentration at half-maximal activity (AC50) is 3.9 µM (active). For `CN(C)c1ccc(N=NS(=O)(=O)O)cc1`, the AC50 is 23.8 µM (active). Regarding `Fc1ccccc1[C@@H](F)COC1CCC(Nc2ncnc3[nH]ncc23)CC1` (stereo not given in full), the AC50 was 7.67 µM (active). For `CC1=C(/C=C/C(C)=C/C=C/C(C)=C/C(=O)O)C(C)(C)CCC1`, the outcome was inactive. `Cc1occc1C(=O)Nc1ccc(C(=O)N2CCC(F)(F)/C(=C\C(=O)N3CCC(N4CCCCC4)CC3)c3ccccc32)cc1`: the AC50 was 9.05 µM (active).

With `CC(C)(O)c1ccc(CNC(=O)c2cccnc2Oc2ccc3nonc3c2)cc1`, the outcome was inactive. On the same count and under the same terms, next, `CCC(C)N(C)C(=O)c1cc2ccccc2c(-c2ccccc2Cl)n1` (stereo not given): “inactive”. Regarding `CCCC[C@H]1CN(CC2CCOCC2)C(=O)OC12CCN(C1(C)CCN(C(=O)c3c(C)ncnc3C)CC1)CC2`, the call was inactive. Still for that read-out and setting: then `CC=Cc1ccc(O)c(OC)c1`, with “inactive”. For `COc1ccc(OC(F)(F)F)cc1CN[C@H]1CCCN[C@H]1c1ccccc1`, the AC50 was 36.5 µM (active). On to `O=c1c(-c2ccc(O)cc2)coc2cc(O)ccc12`, for which the outcome was inactive. Still for that read-out and setting: next, `Cc1nccn1-c1ccc(Sc2cccc(C3(C(N)=O)CCOCC3)c2)cc1`: “inactive”. As for `CCOC(=O)C(C)Oc1ccc(Oc2nc3ccc(Cl)cc3o2)cc1` (stereo not given), the concentration at half-maximal activity (AC50) was 29.9 µM (active).

For the molecule `Cc1oc(-c2ccccc2)nc1CCOc1ccc(C[C@H](Nc2ccccc2C(=O)c2ccccc2)C(=O)O)cc1`, the molecule was classed as inactive. For `O=C(c1ccc(OCCN2CCCCC2)cc1)c1c(-c2ccc(O)cc2)sc2cc(O)ccc12`, the AC50 is 10.8 µM (active). As for `O=C(c1ccccc1)C1CCCCC1`, the call was inactive. For `NCc1cccc(C2CCN(C(=O)c3ccc(C#Cc4ccccc4F)o3)CC2)c1`, the AC50 was 38 µM (active). Turning to `O=C(NS(=O)(=O)/C=C/c1cccs1)c1ccc(F)cc1Br`, the molecule was called inactive. The same measure, in the same setting: next, `COc1ccc2cc(S(=O)(=O)N[C@H](CC(=O)N[C@H](Cc3ccc(CN4[C@H](C)CCC[C@@H]4C)cc3)C(=O)N(C)C(C)C)c3ccc4c(c3)OCO4)ccc2c1`: “inactive”; `CCN(Cc1cccnc1)C(=O)c1cccc(Cl)c1[C@]1(C)C(=O)N(Cc2ccc(OC)cc2OC)c2ccc(Cl)cc21`: “inactive”. Regarding `S=C([S-])NCCNC(=S)[S-].[Mn+2]`, the result was inactive. Consider `O=c1[nH]sc2ccccc12`, for which the concentration at half-maximal activity (AC50) was 19.2 µM (active). Take `CC(N)=O`: the call was inactive. As to `CCOC(=O)CCC(=O)OCC`, the AC50 was 34.7 µM (active). The same measure, in the same setting: then `O=c1ccc2ccccc2o1`, with 13.5 µM (active). On to `O=C1NS(=O)(=O)c2ccccc21`, for which the call was inactive.

On to `O=[N+]([O-])c1ccc(O)cc1`, for which the AC50 was 39.1 µM (active).

`S=C(S)NCCNC(=S)S.[Mn+2].[S-]C([S-])=NCCN=C([S-])[S-].[Zn+2]`: the call was inactive.

For the molecule `C=CCCCCCCCCCCCC`, the outcome was inactive. Regarding `COc1cccc([C@H](O)C2CCN(CCc3ccc(F)cc3)CC2)c1OC`, the AC50 is 12.5 µM (active). Same read-out and setting: next, `c1ccc(C(O[C@@H]2CCCN(CCc3ccc4c(c3)OCO4)C2)c2ccccc2)cc1`: 22 µM (active). On to `CN(C)C(=O)NC1(c2ccccc2)CCN(CCC[C@]2(c3ccc(Cl)c(Cl)c3)CCCN(C(=O)c3ccccc3)C2)CC1`, for which the call was inactive.

Regarding `Oc1ccc2ccccc2c1`, the AC50 is 13.3 µM (active). Still for that read-out and setting: then `COc1cccc(-c2ccc(/C=C\CN3CCCCCC3)cc2Cl)c1`, with 11.6 µM (active).

On to `CCCCCCCC/C=C\CCCCCCCC(=O)OC[C@@H](O)[C@H]1OC[C@H](O)[C@H]1O`, for which the call was inactive.
